Bioassay records (PubChem)
Sampled rows, rich in hits. Any-hit rate of the full collection: about 4.6%.
ADAM17 inh: ADAM17 inhibitors, primary screen, biochemical, QFRET; Disintegrin and metalloproteinase domain-containing protein 17 (Homo sapiens), P78536; recombinant ADAM17, EDANS/DABCYL FRET peptide cleavage; inhibition, % at 6.95 µM; 0.83% of 370,000 active;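 active = inhibition above the mean of compounds lying between control limits plus 3 SD, set per campaign, cut at about 8.5% in these data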;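 note: 0% = DMSO-only wells as the low control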
ADAM10 inh: human ADAM10 inhibitors, primary screen, biochemical, QFRET, HTS; Disintegrin and metalloproteinase domain-containing protein 10 (Homo sapiens), O14672; recombinant ADAM10, EDANS/DABCYL FRET peptide cleavage, 3 h; inhibition, % at 7 µM; 0.62% of 370,000 active;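 active = inhibition above a per-campaign cutoff equal to the mean of compounds falling between control-based bounds plus 3 SD, cut at about 20% in these data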;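 note: 0% = DMSO wells while the 100% control is not disclosed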
FAS-TE inh: FAS thioesterase domain inhibitors, primary screen, biochemical, fluorescence intensity, uHTS | recombinant FAS-TE, OMFH fluorogenic substrate, fluorescence endpoint | inhibition, % at 15 µM | 0.67% of 360,000 active | AID 602261, 2012;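 active = compounds whose normalised, plate-corrected inhibition of enzyme fluorescence in the single-dose primary screen is 50% or more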;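 note: 0% = DMSO with enzyme and 100% = substrate without enzyme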
Target sequence (P49327 whole entry, looked up, the tested form may be a part): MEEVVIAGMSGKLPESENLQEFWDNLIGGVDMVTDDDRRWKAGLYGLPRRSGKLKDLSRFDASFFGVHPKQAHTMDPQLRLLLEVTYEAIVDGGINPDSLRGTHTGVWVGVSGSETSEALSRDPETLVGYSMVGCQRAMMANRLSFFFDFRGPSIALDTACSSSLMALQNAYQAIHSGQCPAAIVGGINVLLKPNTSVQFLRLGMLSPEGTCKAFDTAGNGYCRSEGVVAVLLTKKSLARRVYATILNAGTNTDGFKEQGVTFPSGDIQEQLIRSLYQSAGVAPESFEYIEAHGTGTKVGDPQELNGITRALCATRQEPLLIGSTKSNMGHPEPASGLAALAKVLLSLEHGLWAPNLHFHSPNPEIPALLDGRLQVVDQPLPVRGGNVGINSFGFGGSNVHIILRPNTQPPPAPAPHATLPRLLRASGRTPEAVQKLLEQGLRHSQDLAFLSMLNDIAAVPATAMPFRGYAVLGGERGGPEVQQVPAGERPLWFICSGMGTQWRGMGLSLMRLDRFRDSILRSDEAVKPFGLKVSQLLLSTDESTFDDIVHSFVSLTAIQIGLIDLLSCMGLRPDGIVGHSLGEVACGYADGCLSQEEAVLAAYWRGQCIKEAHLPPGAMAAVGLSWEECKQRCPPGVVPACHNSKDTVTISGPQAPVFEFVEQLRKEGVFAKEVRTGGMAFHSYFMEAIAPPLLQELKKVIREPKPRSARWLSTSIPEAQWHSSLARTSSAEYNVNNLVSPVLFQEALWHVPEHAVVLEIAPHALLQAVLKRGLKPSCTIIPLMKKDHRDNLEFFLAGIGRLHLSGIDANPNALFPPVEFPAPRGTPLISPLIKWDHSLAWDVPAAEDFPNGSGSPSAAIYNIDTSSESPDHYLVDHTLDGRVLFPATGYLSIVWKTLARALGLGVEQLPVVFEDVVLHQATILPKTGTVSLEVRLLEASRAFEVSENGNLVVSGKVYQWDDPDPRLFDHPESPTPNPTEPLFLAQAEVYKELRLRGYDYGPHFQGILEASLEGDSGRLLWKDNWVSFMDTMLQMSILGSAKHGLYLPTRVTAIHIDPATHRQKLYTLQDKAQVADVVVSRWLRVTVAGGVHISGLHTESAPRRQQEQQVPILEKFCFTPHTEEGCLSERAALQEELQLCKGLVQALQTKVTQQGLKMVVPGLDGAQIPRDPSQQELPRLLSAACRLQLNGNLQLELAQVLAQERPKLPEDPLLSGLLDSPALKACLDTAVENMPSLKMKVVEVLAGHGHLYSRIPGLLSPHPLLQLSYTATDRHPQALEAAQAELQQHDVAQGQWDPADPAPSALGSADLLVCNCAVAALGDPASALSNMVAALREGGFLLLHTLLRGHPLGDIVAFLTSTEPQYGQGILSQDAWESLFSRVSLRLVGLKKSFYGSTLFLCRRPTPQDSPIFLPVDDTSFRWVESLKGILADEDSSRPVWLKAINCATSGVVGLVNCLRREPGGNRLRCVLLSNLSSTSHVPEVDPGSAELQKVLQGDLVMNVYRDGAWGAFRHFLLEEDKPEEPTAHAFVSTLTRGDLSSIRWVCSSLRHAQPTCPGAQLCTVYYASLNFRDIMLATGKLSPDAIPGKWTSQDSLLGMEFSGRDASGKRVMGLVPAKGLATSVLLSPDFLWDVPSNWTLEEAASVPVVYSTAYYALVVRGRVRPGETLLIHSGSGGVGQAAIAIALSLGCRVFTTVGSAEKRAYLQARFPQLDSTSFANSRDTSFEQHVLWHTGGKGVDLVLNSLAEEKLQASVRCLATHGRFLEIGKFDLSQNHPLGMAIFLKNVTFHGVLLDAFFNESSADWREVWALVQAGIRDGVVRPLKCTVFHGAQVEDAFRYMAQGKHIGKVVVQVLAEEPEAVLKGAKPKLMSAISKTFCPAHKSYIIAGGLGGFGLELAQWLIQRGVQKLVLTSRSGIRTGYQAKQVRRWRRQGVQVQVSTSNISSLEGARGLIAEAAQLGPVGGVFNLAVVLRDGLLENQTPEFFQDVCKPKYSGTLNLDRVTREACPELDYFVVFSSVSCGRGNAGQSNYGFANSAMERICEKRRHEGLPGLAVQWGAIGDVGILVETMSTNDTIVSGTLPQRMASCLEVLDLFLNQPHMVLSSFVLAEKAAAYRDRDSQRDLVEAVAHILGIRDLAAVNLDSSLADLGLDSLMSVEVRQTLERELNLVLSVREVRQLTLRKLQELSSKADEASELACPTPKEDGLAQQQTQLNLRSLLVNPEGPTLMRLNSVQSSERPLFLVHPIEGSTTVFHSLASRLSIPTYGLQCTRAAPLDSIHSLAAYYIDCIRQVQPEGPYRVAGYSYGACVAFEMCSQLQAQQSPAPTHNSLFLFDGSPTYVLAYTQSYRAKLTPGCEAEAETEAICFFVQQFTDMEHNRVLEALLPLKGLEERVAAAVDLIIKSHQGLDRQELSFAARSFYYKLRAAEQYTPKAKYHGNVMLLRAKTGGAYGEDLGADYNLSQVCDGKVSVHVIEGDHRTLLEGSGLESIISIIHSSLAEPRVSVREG
proKLK7 act: proKLK7 zymogen activators, primary screen, biochemical, fluorescence intensity. Kallikrein-7 (Homo sapiens), P49862. purified proKLK7, EDANS-DABCYL substrate fluorescence; 100% is mature enzyme control, 0% vehicle. activation, % at 7 µM. 0.9% of 370,000 active. AID 652039, 2013;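 active = activation above the mean of all tested compounds plus 3 SD, computed per campaign excluding outliers beyond control limits, cut at about 13% in these data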
NR3A LBD binder: binders of NR3A ligand-binding domain, primary screen, biophysical, differential scanning fluorimetry, uHTS; AID 1259313, 2017; NR3A LBD differential scanning fluorimetry, Tm shift; 0% = protein alone, 100% = glycine-bound protein; 2.5% of 340,000 active; Glutamate receptor ionotropic, NMDA 3A (GRIN3A) ligand-binding domain; Tm shift relative to glycine control, % at 25 µM;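 active = melting temperature shift of at least 10% of the positive control shift, at one fixed dose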
Active calls of the source: *; i = inactive; / = no result given.

SMILES	ADAM17 inh	ADAM10 inh	FAS-TE inh	proKLK7 act	NR3A LBD binder
CNc1cnc(-c2ccccc2OC)cn1	i	i	-8	11	/
O=C(C(=O)N1CCC(CNS(=O)(=O)c2ccc3ccccc3c2)CC1)c1cc2ccccc2o1	4	11	/	1	/
CN(C)c1ccc(/C=N/NC(=O)c2cc(-c3ccc4c(c3)OCO4)n[nH]2)cc1	-9	-20	-14	-8	12*
Fc1ccc2cc(C3=CCCCC3)ncc2c1	-3	-6	/	0	/
CCc1nnc(NC(=O)c2sc3nc4cc(C)ccc4cc3c2N)s1	-12	-35	-11	1	20*
O=c1[nH]c(-c2ccc(O)cc2)nc2scc(-c3cccs3)c12	-153	-392	2	-2	19*
COc1ccc(-c2ccnc(SCC(=O)c3ccc(Br)cc3)n2)cc1	-2	-6	20	0	26*
O=C(NCCN1C(=O)C2C3C=CC(C3)C2C1=O)c1cc(F)cc(F)c1 (centres undefined)	3	-8	/	0	/
Cc1ccc(S(=O)(=O)N2c3ccccc3C[C@H]2CC=C(c2ccccc2)c2ccccc2)cc1	2	7	/	/	/
CCCc1c(C(=O)N/N=C/c2ccc(OC)c(OCc3ccccc3)c2)nnn1-c1nonc1N	1	6	18	0	37*
O=C(Nc1ccc2snnc2c1)Nc1cccc2ccccc12	-9	-27	14	-1	38*
O=C(Nc1ccc(NC(=O)c2cccs2)cc1)c1ccco1	-3	-3	-12	0	20*
CCOc1ccc(NC(=O)CN(C)c2ccc(S(=O)(=O)N(C(C)C)C(C)C)cn2)cc1OCC	1	2	2	-1	17*
O=C(N/N=C1/SCC(=O)N1Cc1ccco1)c1ccccc1F	-1	7	-5	-1	16*
CC(C)(C)N1Cc2nnn(CC3CCCCC3)c2-c2ccccc2S1(=O)=O	4	11	/	0	/
O=C(Nc1ccc(NC(=O)c2cccs2)cc1)c1ccc2c(c1)OCO2	-7	-6	-2	-1	14*
CC1=NN(c2ccc(Cl)cc2)C(=O)/C1=C\c1cccn1-c1ccc(S(N)(=O)=O)cc1	1	4	-12	0	22*
COC(=O)c1ccc(COC(=O)CNC(=O)c2ccc(-c3ccccc3)cc2)cc1	-1	-5	5	0	2
CSc1nc(N)nc(SCC(=O)c2ccc(C)cc2)c1C#N	-5	-2	3	1	20*
NC(=O)c1sc2cc(C(F)(F)F)cnc2c1-c1cccs1	-4	-4	-1	0	21*
COc1ccc(/C=N/NC(=O)c2ccc(Br)cc2)c(OC)c1	-1	-10	7	1	1
O=C(N/N=C/c1c[nH]c2c1ccc1ccccc12)c1ccc([N+](=O)[O-])cc1	6	8	-2	0	39*
C[C@@H]1CN([C@@H](C)CO)C(=O)CCCn2cc(nn2)CO[C@H]1CN(C)C(=O)C1CCCCC1	-2	-8	/	0	/
Cc1noc(C)c1C(C)C1=CCCCC1 (centres undefined)	-2	4	/	0	/
COc1cc(C(=O)Nc2nc(-c3cccs3)cs2)cc(OC)c1OC	3	0	29	1	-4
SMILES	ADAM17 inh	ADAM10 inh	FAS-TE inh	proKLK7 act	NR3A LBD binder
Cc1noc(/C=C/N(C)C)c1S(=O)(=O)N1CCCC(C(=O)N2CCCCC2)C1 (centres undefined)	-2	-6	-8	0	14*
Cc1cccc(C(=O)Nc2ccc(C(=O)Nc3ccc(O)cc3)cc2)c1	-6	-20	-6	0	38*
Cc1cccc(-c2cccc3c4c([nH]c23)[C@@H]2C[C@H](N(C)C(=O)Nc3ccccc3)[C@H]([C@H](C)O)C(=O)N2CC4)c1	-23	-75	/	0	/
CN(C)CCCN1C(=O)c2cccc3c(Br)ccc(c23)C1=O	-27	-73	-6	-2	0
COCCCn1c(C(=O)N2CC(C)OC(C)C2)cc2c(=O)n3cccc(C)c3nc21 (centres undefined)	/	/	1	/	-1
N#Cc1c(N)nc2c(c1-c1ccncc1)CCCCCC2	-4	-15	-2	0	36*
FC(F)(F)c1cccc(NC(=S)Nc2ccc(Cl)c(Cl)c2)c1	1	-2	46	0	19*
CCCCCCCCN1C(=O)[C@@H](CC(=O)NCc2cccc(C(F)(F)F)c2)C[C@@]2(C(=O)OC)C1=C[C@H](C1CCCC1)O[C@@H]2C	-3	-12	/	0	/
O=C1c2ccccc2NC2CCCCCN12 (centres undefined)	-171	i	-9	4	5
Cc1cc(S(=O)(=O)NCc2ccccc2)ccc1OCC(=O)NCc1ccccn1	-1	5	-6	0	0
COCCN1C(=O)CCC1(C)c1nnnn1-c1c(C)cccc1C (centres undefined)	-6	-18	-8	0	/
CCOC(=O)c1csc(NC(=O)C2CCCN(S(=O)(=O)c3cc(OC)ccc3OC)C2)n1 (centres undefined)	1	0	/	0	/
CC1(c2ccc3ccccc3c2)NC(=O)N(CC(=O)NCC(C)(C)N2CCOCC2)C1=O (centres undefined)	-1	-4	-7	0	17*
Nc1[nH]c(C(=O)c2ccc(Br)cc2)c(-c2ccncc2)c1C(=O)NCCc1c[nH]c2ccccc12	4	2	/	0	/
CCc1ccc(OCC(=O)NC(NC(=S)Nc2ccccc2C)C(Cl)(Cl)Cl)cc1 (centres undefined)	-2	-4	-6	0	15*
O=C(NCCc1nc2ccccc2n1CCOc1ccc2cccnc2c1)C1CCCCC1	-2	0	/	/	/
N#CCSc1nc(-c2ccccc2)c2cc(Cl)ccc2n1	-2	-6	2	-1	18*
O=C1CCC[C@H]2C[C@H](NCc3ccc(Br)cc3)CC[C@]23CCCN13	0	3	/	/	/
O=C(NCCc1c[nH]c2ccccc12)c1ccccc1	-1	-8	-2	0	13*
COc1ccccc1C(=O)Nc1ccc2nc(SCC(=O)N(C)C)sc2c1	0	0	-6	1	2
CCn1c(SCC(=O)Nc2cccc(NC(=O)c3ccco3)c2)nnc1-c1cccs1	-1	5	-5	1	4
COc1ccc(C2NC(=O)c3ccccc3N2)cc1OC (centres undefined)	-214	i	-4	7	1
